Screening results deposited in PubChem BioAssay by several laboratories.
A3A deaminase – human APOBEC3A DNA deaminase inhibition; P31941; recombinant A3A, FAM/TAMRA ssDNA deamination fluorescence; inhibition, % at 20 µM; hit rate 0.41% among 330,000; AID 493011;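 active = at least 40% inhibition at 20 µM here, with at most 30% in a related deaminase screen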;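 note: plate controls were A3A with DMSO for no effect and wells lacking A3A enzyme for full effect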
Target sequence (P31941 whole entry, looked up): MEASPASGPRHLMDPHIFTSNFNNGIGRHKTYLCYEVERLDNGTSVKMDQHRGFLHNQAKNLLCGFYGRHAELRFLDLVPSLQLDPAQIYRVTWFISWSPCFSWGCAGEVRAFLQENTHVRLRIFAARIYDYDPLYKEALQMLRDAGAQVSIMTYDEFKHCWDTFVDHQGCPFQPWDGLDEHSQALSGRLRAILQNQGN
PfG6PD inh – PfG6PD (Plasmodium falciparum) enzyme inhibition | inhibition, % at 20 µM | PfGluPho enzyme, NADPH resazurin-diaphorase fluorescence | hit rate 0.78% among 350,000;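 active = inhibition reaching at least a set limit at 20 µM in the primary screen, cut at about 59% in these data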;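 note: 0% = DMSO wells with substrate and 100% = DMSO wells lacking glucose-6-phosphate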
A3G deaminase – blocks human APOBEC3G single-stranded DNA deamination; AID 493012; recombinant A3G, ssDNA deamination FAM/TAMRA fluorescence; hit rate 0.28% among 330,000; Q9HC16; inhibition, % at 20 µM;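 active = inhibition of at least 40% at 20 µM, with no more than 30% in the related APOBEC3A deaminase screen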;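 note: plate controls were DMSO wells with A3G for no effect and wells lacking A3G enzyme for full effect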
Target sequence (Q9HC16 whole entry, looked up): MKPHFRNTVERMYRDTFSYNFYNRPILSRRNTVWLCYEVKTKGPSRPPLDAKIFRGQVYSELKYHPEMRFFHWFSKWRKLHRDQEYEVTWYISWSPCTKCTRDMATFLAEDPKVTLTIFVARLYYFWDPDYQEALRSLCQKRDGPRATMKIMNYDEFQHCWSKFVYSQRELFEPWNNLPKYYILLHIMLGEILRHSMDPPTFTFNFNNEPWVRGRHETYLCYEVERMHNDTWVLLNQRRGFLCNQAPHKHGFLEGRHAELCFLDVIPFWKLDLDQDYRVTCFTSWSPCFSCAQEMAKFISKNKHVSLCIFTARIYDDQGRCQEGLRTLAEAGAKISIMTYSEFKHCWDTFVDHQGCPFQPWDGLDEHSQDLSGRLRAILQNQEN
CR mimetic SO – lowers age-related superoxide in aged yeast cells; hit rate 0.18% among 330,000; superoxide response (% of plate mean), % at 10 µM; S. cerevisiae aged cells, superoxide DHE fluorescence; active compounds read low;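 active = superoxide response under a set limit, about three screen SD below normal, cut at about 65% in these data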;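 note: yeast aged for seven days with compound at 30 °C before DHE staining; 100% = average MFI of all compound-treated wells on the plate with controls excluded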
M18AAP inhibitor – blocks P. falciparum M18 aspartyl aminopeptidase; inhibition, % at 7.35 µM; hit rate 1.2% among 290,000; AID 1822; recombinant PfM18AAP, H-Glu-NHMec fluorogenic cleavage;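 active = inhibition above the campaign mean inhibition over all tested compounds plus 3 SD, cut at about 28% in these data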;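 note: 0% = plate median of test compound wells and 100% = 2 mM ZnCl2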
PfG6PD confirm – confirmation of Plasmodium falciparum G6PD inhibitors; AID 504753; shares compounds with PfG6PD inh; hit rate 34% among 2,400; recombinant PfGluPho, NADPH-diaphorase-resazurin fluorescence; inhibition, % at 20 µM;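 active = inhibition of at least 50% at 20 µM in any single replicate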;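 note: 0% = DMSO with substrate and 100% = DMSO lacking glucose-6-phosphate substrate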
Diaph ctr 10uM – diaphorase inhibition or oxidation at 10 uM NADPH; shares compounds with PfG6PD inh; diaphorase-coupled resazurin reduction, fluorescence, NADPH 10 uM; inhibition, % at 20 µM; hit rate 39% among 820; AID 504862;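 active = average inhibition reaching 50% or more with the compound at 20 µM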;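 note: resorufin red fluorescence formed as diaphorase reduces resazurin using NADPH; 0% = DMSO with enzyme and 100% = DMSO without enzyme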
Diaph ctr 30uM – counter-screen for P. falciparum G6PD inhibitors: diaphorase inhibitors, oxidizers; hit rate 29% among 820; shares compounds with PfG6PD inh; AID 504863; inhibition, % at 20 µM; Diaphorase/resazurin coupled assay, resorufin fluorescence, 30 uM NADPH;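 active = inhibition averaging 50% or more, tested at 20 µM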;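 note: 0% = DMSO with enzyme and 100% = DMSO wells lacking diaphorase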
Starred values were filed as active, the others as inactive. In the library only some 2.4% were active in any assay of this set; here they are far more common.

What do the screens show for `CC(=NNC(=S)N1CCN(c2ccccn2)CC1)c1nccs1`?
PfG6PD inh: 92.8*; PfG6PD confirm: 57.0*; Diaph ctr 10uM: -3.1; Diaph ctr 30uM: 4.4

What do the screens show for `Cc1cc(S(=O)(=O)ON2C(=O)c3ccccc3C2=O)ccc1F`?
PfG6PD inh: 64.8*; CR mimetic SO: 103.5; M18AAP inhibitor: -7.1; PfG6PD confirm: 6.1

Results for O=C(NCCCN1CCOCC1)c1cnccn1 ?
A3A deaminase: -7.4; PfG6PD inh: -7.4; A3G deaminase: -8.3; CR mimetic SO: 103.1; M18AAP inhibitor: 1.9

Results for CC[C@@]1(C(=O)OC)N[C@H](CN(C)S(=O)(=O)c2ccc(-c3ccccc3)cc2)[C@@H]2C(=O)N(Cc3ccccc3)C(=O)[C@@H]21 ?
A3A deaminase: -1.5; PfG6PD inh: -1.6; A3G deaminase: 0.4; CR mimetic SO: 84.5

How did CCCN(C(=O)CSCc1ccc(C)cc1)c1c(N)n(Cc2ccccc2)c(=O)[nH]c1=O do in these assays?
PfG6PD inh: -3.6

Results for OC(CN(Cc1ccccc1)Cc1ccccc1)c1ccccc1 (stereo unspecified) ?
PfG6PD inh: 13.7

How did COc1ccc(CCNC(=O)CC(=O)NCCc2ccc(OC)cc2)cc1 do in these assays?
A3A deaminase: -3.8; PfG6PD inh: 29.5; A3G deaminase: -10.6; CR mimetic SO: 84.7; M18AAP inhibitor: -4.4

Results for CN(Cc1cccc(Cl)c1Cl)C(=O)CCNC(=O)c1ccco1 ?
A3A deaminase: 0.6; PfG6PD inh: -6.2; A3G deaminase: -0.8; CR mimetic SO: 119.3

How did O=C(NC1CC1)c1cc(=S)[nH]c2ccccc12 do in these assays?
A3A deaminase: -4.7; PfG6PD inh: 59.7*; A3G deaminase: 18.4; CR mimetic SO: 132.4; PfG6PD confirm: 9.5

How did Clc1cccc(-c2nn3c(Cn4cnc5ccccc54)nnc3s2)c1 do in these assays?
A3A deaminase: 15.6; PfG6PD inh: 62.4*; A3G deaminase: 35.9; CR mimetic SO: 88.5; M18AAP inhibitor: 8.1; PfG6PD confirm: 25.4

How did CCOc1ccccc1NC(=O)CSc1nnc(-c2cnccn2)n1CC do in these assays?
A3A deaminase: 2.6; PfG6PD inh: 73.0*; A3G deaminase: -2.1; CR mimetic SO: 107.1; M18AAP inhibitor: -5.5; PfG6PD confirm: 47.8

What do the screens show for `Nc1ccc(S(=O)(=O)C(F)(F)F)cc1N`?
A3A deaminase: -1.7; PfG6PD inh: 21.2; A3G deaminase: -4.7; CR mimetic SO: 85.2; M18AAP inhibitor: -0.6

How did Clc1ccc(C2Nc3cccc4cccc(c34)N2)cc1 do in these assays?
A3A deaminase: 3.0; PfG6PD inh: 31.6; A3G deaminase: 16.7; CR mimetic SO: 97.3; M18AAP inhibitor: 12.2

Results for COC(=O)CC1C(=O)NCCN1C(=O)c1oc2c(C)c(C)ccc2c1C (stereo unspecified) ?
PfG6PD inh: 2.8

How did Nc1cc(N)c(OCC(F)(F)F)cc1OCC(F)(F)F do in these assays?
A3A deaminase: 2.4; PfG6PD inh: 99.1*; A3G deaminase: 8.2; CR mimetic SO: 120.7; M18AAP inhibitor: 14.6; PfG6PD confirm: 93.5*; Diaph ctr 10uM: 33.6; Diaph ctr 30uM: 22.1

What do the screens show for `CN(C)c1ccc(C=c2c3ccccc3n3c2c2ccccc2[n+]3C)cc1`?
PfG6PD inh: 88.8*; PfG6PD confirm: 88.4*; Diaph ctr 10uM: -20.4; Diaph ctr 30uM: -1.4

What do the screens show for `CC(C)(C)c1nnc(NC(=O)c2ccc(Cl)nc2)s1`?
A3A deaminase: -1.3; PfG6PD inh: 102.7*; A3G deaminase: -4.3; CR mimetic SO: 108.2; M18AAP inhibitor: 0.7; PfG6PD confirm: 95.1*; Diaph ctr 10uM: 80.8*; Diaph ctr 30uM: 62.3*

What do the screens show for `Cc1c(Cl)cccc1N=Cc1ccc([N+](=O)[O-])s1`?
A3A deaminase: 6.2; PfG6PD inh: 77.4*; A3G deaminase: -1.4; CR mimetic SO: 87.4; M18AAP inhibitor: -4.5; PfG6PD confirm: -5.2

How did CC(C)OCCCNC(=O)C1CCN(S(=O)(=O)N2CCCC2)CC1 do in these assays?
A3A deaminase: -1.4; PfG6PD inh: 15.9; A3G deaminase: -6.2; CR mimetic SO: 102.8; M18AAP inhibitor: -2.6

How did CCOCCc1nnc(NC(=O)CCS(=O)(=O)c2ccccc2)s1 do in these assays?
A3A deaminase: 6.7; PfG6PD inh: -2.4; A3G deaminase: 8.7; CR mimetic SO: 105.1; M18AAP inhibitor: -1.8

What do the screens show for `CNC(=O)C[C@@H]1C(=O)N(c2ccc(OC)cc2)CC1(C)C`?
PfG6PD inh: 11.9

How did CCCCC1C(=O)N(c2ccccc2)N(c2ccc(O)cc2)C1=O (stereo unspecified) do in these assays?
A3A deaminase: -2.1; PfG6PD inh: 77.8*; A3G deaminase: -1.2; CR mimetic SO: 85.8; PfG6PD confirm: 53.8*; Diaph ctr 10uM: -26.3; Diaph ctr 30uM: -36.0

Results for Cc1cc(NC(=O)CSC2=NS(=O)(=O)c3ccccc3N2)no1 ?
A3A deaminase: 0.9; PfG6PD inh: -9.9; A3G deaminase: -8.0; CR mimetic SO: 89.9

What do the screens show for `COCCN(C(=O)CSc1nnc(-c2ccccc2F)o1)c1c(N)n(Cc2ccccc2)c(=O)[nH]c1=O`?
PfG6PD inh: -0.4

Results for Cc1nc(SCC(=O)Nc2ccc3[nH]c(=O)[nH]c3c2)nc(C)c1C ?
A3A deaminase: 0.8; PfG6PD inh: 64.4*; A3G deaminase: -8.1; CR mimetic SO: 119.6; PfG6PD confirm: 7.8

How did COc1ccc(C(C#N)=C2C=CC(=NO)C=C2)cc1 do in these assays?
A3A deaminase: -0.5; PfG6PD inh: 61.0*; A3G deaminase: 15.8; CR mimetic SO: 119.9; M18AAP inhibitor: 29.1*; PfG6PD confirm: -9.8

What do the screens show for `Cc1cccn2c(=O)c3cc(C(=O)NC4CCCCC4)c(=N)n(Cc4ccccc4)c3nc12`?
A3A deaminase: 2.2; PfG6PD inh: 69.7*; A3G deaminase: -1.1; CR mimetic SO: 115.4; M18AAP inhibitor: -3.6; PfG6PD confirm: -1.3

How did CCC(C)N(C(=O)c1csnn1)C(C(=O)NC1CCCC1)c1ccccc1F (stereo unspecified) do in these assays?
A3A deaminase: -5.0; PfG6PD inh: -15.2; A3G deaminase: -7.8; CR mimetic SO: 117.5; M18AAP inhibitor: 1.1

What do the screens show for `NNC(=O)CNC(=O)CNS(=O)(=O)c1ccccc1`?
A3A deaminase: -0.3; PfG6PD inh: -24.9; A3G deaminase: -4.9; CR mimetic SO: 100.0; M18AAP inhibitor: 3.1

How did C[C@H]1CN(S(=O)C(C)(C)C)[C@H](CCO)/C1=C\CCO (stereo partly specified) do in these assays?
PfG6PD inh: 16.2
